Laboratory results published in PubChem BioAssay (NCI).
The panel holds about 83,000 compounds, 20% with a hit somewhere; the sample as a whole holds those more often.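 The endpoint reported here, percent growth, reads 100 for growth as untreated, 0 for no net growth and -100 for all cells dead.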 Values without a mark were called inactive. Activity calls are given as the source filed them. How the source made its calls: active means growth percent below 10; inactive means the rest.

Columns and labels:
Experiment in all cases: NCI-60 one-dose screen, 48 h (100 = growth as untreated, 0 = no growth, -100 = all killed)
Details in all cases: 10 µM unless noted
[1] = test system: DU-145 prostate
[2] = test system: K-562 leukemia
[3] = test system: MALME-3M melanoma
[4] = test system: MDA-MB-231 breast
[5] = test system: RXF 393 renal
[6] = test system: SF-268 CNS
[7] = test system: SF-295 CNS
[8] = test system: SF-539 CNS
[9] = test system: UACC-257 melanoma
[10] = test system: M14 melanoma

| Structure (SMILES) | growth [1] | growth [2] | growth [3] | growth [4] | growth [5] | growth [6] | growth [7] | growth [8] | growth [9] | growth [10] |
| --- | --- | --- | --- | --- | --- | --- | --- | --- | --- | --- |
| c1cc(OCCN2CCCC2)ccc1CNc1ccc2nc(CCC3CCCCC3)[nH]c2c1 | 65.2% | -11.7% (active) | -83.7% (active) | 11.2% | 42.2% | 58.3% | -30% (active) | -72.4% (active) | -77.8% (active) | -86.9% (active) |
| COC(=O)c1c2c(c(C)[n+]([O-])c1C)C(=O)C(NCc1ccccc1)=CC2=O | 42.4% | 24.4% | -77.8% (active) | 10.6% | 3% (active) | 28.3% | 43.5% | 8.86% (active) | -22% (active) | 9.18% (active) |
| CC(C)=CC(=O)N[C@H]1CC[C@]2(C)C3CC[C@]4(C)C(C(C)N(C)C)=CCC4C3CCC2[C@H]1O (stereo not given in full) | 71.9% | 19.5% | -27.3% (active) | 44.2% | 26.8% | 9.05% (active) | 59.2% | -32.2% (active) | -26.8% (active) | -56.3% (active) |
| Cc1ccc(C2CC(c3cccc(Nc4ccncc4)c3)=Nc3c(N)nc(N)nc3N2)cc1 (stereo not given) | 70.9% | 21.3% | 78.7% | 66.1% | 55.6% | 63.1% | 67% | 67.9% | 63.7% | 42.3% |
| CS(=O)/C(C#N)=C\C=C\c1cccc(Cl)c1 (stereo not given) | 23.1% | 10.3% | 34.7% | 40.6% | 49.5% | 17.2% | 32.5% | 17.7% | 31.9% | -3.44% (active) |
| CCN1C2CCC1/C(=C\c1ccccc1)C(=O)/C2=C/c1ccccc1 | 1.64% (active) | 32.1% | 63.7% | 79.2% | 48.9% | 42.8% | 48.4% | 45.4% | 52.2% | 48.2% |
| Cn1cc(-c2nonc2-c2c[nH]c3ccccc23)c2cc(Br)ccc21 | 58.1% | 11.1% | 40.8% | 37% | 70.9% | 43.3% | 24.5% | 40.1% | 71.5% | 18.5% |
| C=C1CC[C@@H]2C(C)(C)[C@H](O)CC[C@@]2(C)[C@@H]1COc1ccc2ccc(=O)oc2c1 | 56.9% | 41.9% | 74.3% | 84% | 101% | 68.3% | 48% | 88.4% | 69.4% | 53.3% |
| C=C1C(=O)O[C@H]2[C@H]1CC/C(COC(=O)NCc1ccc(Cn3c(=O)sn(-c4ccccc4)c3=O)cc1)=C\CC[C@@]1(C)O[C@@H]21 | 23.3% | 1.19% (active) | -9.16% (active) | 47.2% | 6.99% (active) | 46.6% | 108% | 29% | 68.3% | 14.4% |
| Cc1ccc2c(c1)sc1nc(-c3c[nH]c4ccccc34)c(Nc3ccccc3)n12 | 108% | 94.4% | 101% | 93% | 111% | 101% | 100% | 97.2% | 105% | 107% |
| O=C(Cn1nc(-c2cccc3ccccc23)ccc1=O)NCc1cccc(Cl)c1 | 55.7% [50 µM] | 20.4% [50 µM] | 70.5% [50 µM] | 55% [50 µM] | 37.7% [50 µM] | 52.9% [50 µM] | 18.7% [50 µM] | 58.3% [50 µM] | 44.2% [50 µM] | 34% [50 µM] |
| Cc1cccc(-c2nc(C(C)C)sc2-c2ccnc(NCCCNS(=O)(=O)c3ccc(Cl)cc3)c2)c1 | 78.2% | 30.5% | 99.9% | 76.5% | 103% | 67.4% | 80.7% | 84.2% | 113% | 82.2% |
| Nc1nc2ccccc2c2c(=O)c3cc(Cl)ccc3sc12 | 14.6% | 96.1% | 108% | 84.7% | 108% | 13% | 96.2% | 95.5% | 99.1% | 105% |
